The values that follow come from PubChem BioAssay AID1259313 (Sanford-Burnham Center for Chemical Genomics, 2017).

About 8,500 (2.5%) of roughly 340,000 compounds were called active. The list comes from a sample in which actives are over-represented; it also holds similar structures and randomly drawn compounds. A number with no mark means an inactive call.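 How the source made its calls: active means melting temperature shift of at least 10% of the positive control shift, at one fixed dose; inactive means the rest.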

The assay has as its system Glutamate receptor ionotropic, NMDA 3A (GRIN3A) ligand-binding domain. Briefly: NR3A LBD thermal stabilization by compounds – biophysical, differential scanning fluorimetry, uHTS, primary screen (AID 1259313). As to conditions: at 25 µM, hits give high values, 0% = protein alone, 100% = glycine-bound protein. For orientation: DSF heats the sample and reads unfolding from a dye or from intrinsic fluorescence.
On to `O=C(CSc1nnc(-c2ccncc2)o1)Nc1cccc(Cl)c1`, for which the Tm shift relative to glycine control was -2.14%.
For the compound `CCCCOc1ccc(NC(=O)[C@@H]2CCCN2C(=O)C2CCN(S(=O)(=O)c3ccc(C)cc3)CC2)cc1`, the Tm shift relative to glycine control is 0%.
As for `Cc1sc(NC(=O)C2=COCCO2)c(C#N)c1C`, the Tm shift relative to glycine control is -1.88%.
To `Cc1ccc(C)c(NC(=O)c2cc(-c3cc(C)cc(C)c3O)n[nH]2)c1` belongs 0.62%.
Consider `COC(=O)C(C)Oc1ccc2c(-c3cccc([N+](=O)[O-])c3)cc(=O)oc2c1` (configuration not stated), for which the Tm shift relative to glycine control was 0.72%.
Take `O=C(CSc1nn(-c2ccc(F)cc2)c(=S)s1)NC1CCS(=O)(=O)C1` (configuration not stated): the Tm shift relative to glycine control is -1.94%.
Consider `COC(=O)C1(C)NC(c2ccc(C)cc2)C2C(=O)N(c3ccc(F)cc3)C(=O)C21` (configuration not stated), for which the Tm shift relative to glycine control is 2.13%.
In the case of `Cc1ccc(Nc2c(O)nc[nH]c2=O)cc1C`, the Tm shift relative to glycine control is -3.98%.
`CC1CCN(C(=O)CN(c2ccc(Oc3ccccc3)cc2)S(C)(=O)=O)CC1`: the Tm shift relative to glycine control is 0.83%.
`COc1ccc(-c2csc3ncnc(N4CCN(S(=O)(=O)c5ccccc5C#N)CC4)c23)cc1`: the Tm shift relative to glycine control is -2.57%.
Consider `COc1ccccc1C1C(C#N)=C(N)Oc2c1c(-c1ccccc1)nn2-c1ccccc1` (configuration not stated), for which the Tm shift relative to glycine control was 22.2% (active).
Take `O=C(COc1ccccc1F)NNC(=O)c1cc(Br)ccc1Cl`: the Tm shift relative to glycine control is 0.51%.
On to `Cc1noc(C)c1S(=O)(=O)N(CC(=O)Nc1ccc2c(c1)OCCO2)c1ccc(C(C)C)cc1`, for which the Tm shift relative to glycine control was 1.36%.
On to `CSc1ncccc1C(=O)Nc1ccc(C)cn1`, for which the Tm shift relative to glycine control is 0.09%.
For `Cc1cc2nc(-c3ccc(NC(=O)c4cccnc4)cc3)oc2cc1C`, the Tm shift relative to glycine control was 24.6% (active).
With `COc1ccc(/C=N/N=C/c2c[nH]c(=O)c(C#N)c2Nc2ccccc2)cc1`, the Tm shift relative to glycine control is 35.8% (active).
Take `CCCC(=O)NC(=S)Nc1ccc(CN2CCOCC2)cc1`: the Tm shift relative to glycine control was 1.2%.
As for `CC(C)Nc1nnc(SCC(=O)c2c[nH]c3ccccc23)s1`, the Tm shift relative to glycine control was -3.26%.
For the compound `CC(=O)c1ccccc1NC(=O)C1CC(=O)N(c2ccc3c(c2)OCCO3)C1` (configuration not stated), the Tm shift relative to glycine control was -0.26%.
Regarding `Cc1ccc(CSc2nc3[nH]ncc3c(=O)[nH]2)cc1`, the Tm shift relative to glycine control was -1.69%.
As for `O=C(CN1CCOCC1)Nc1c(Cl)cc(Cl)cc1Cl`, the figure is -2.33%; as for `CC12C(=O)N(n3cnnc3)C(=O)C1C1C=CC2C1` (configuration not stated), 0.47%; as for `O=C(Nc1nc2ccc([N+](=O)[O-])cc2s1)c1ccc(S(=O)(=O)N2CCCc3ccccc32)cc1`, 18.8% (active).
In the case of `CCOc1cnc(-c2c(-c3ccccc3Cl)noc2C)o1`, the Tm shift relative to glycine control is -1.94%.
As for `CN(CC(=O)Nc1cccc(F)c1)C(=O)CC1CCCC1`, the figure is 2.89%; as for `Cc1cccc(OCc2ccc(C(=O)Nc3ccc(F)cc3)cc2)c1`, 13.3% (active); as for `Cn1c(SCC(=O)Nc2cccc(NC(=O)c3cccs3)c2)nnc1-c1ccncc1`, 2.57%.
As for `CCOc1ccc(NC(=O)CCCCCN2C(=O)[C@@H]3Cc4ccccc4CN3C2=O)cc1`, the Tm shift relative to glycine control was -0.91%.
Turning to `COc1ccc(CNC(=O)C[C@H]2C[C@H](C(=O)N3CCOCC3)[C@@]3(CCC4CCCC4)c4[nH]c5ccc(Cl)cc5c4CCN3C2=O)cc1OC`, the Tm shift relative to glycine control is 10% (active).
`CCO[C@@H]1OC(C(N)=O)=C[C@H](c2ccc(Br)cc2)[C@H]1CCCO`: the Tm shift relative to glycine control was 2.58%.
To `CCNS(=O)(=O)c1ccc(NC(=O)Nc2cccc(C(F)(F)F)c2)cc1` belongs 38.8% (active); to `Brc1ccc(-c2csc(N/N=C/c3cccnc3)n2)cc1`, 3.34%; to `COC(=O)c1ccc(C2C3=C(Nc4nnnn42)c2ccccc2OC3)cc1` (configuration not stated), -8.44%.
To `COc1ccc(CCNC(=O)CN2C(=O)CCSc3ccccc32)c(OC)c1` belongs -7.1%; to `Cc1cccc(NC(=O)Nc2cccc(Oc3c(F)c(F)c(F)c(F)c3F)c2)c1`, 29.1% (active).
As for `CCCC(=O)N(CCN1CCOCC1)c1nc2ccc(OCC)cc2s1`, the figure is -6.33%; as for `C/C(CC(=O)NC(C)c1ccccc1)=N\NC(N)=S` (configuration not stated), -2.12%.
As for `CCC(C)NC(=O)C1c2ccccc2C(=O)N1Cc1ccccc1` (configuration not stated), the Tm shift relative to glycine control was 0.89%.
Consider `CCN(Cc1ccncc1)C(=O)c1cccc(S(=O)(=O)N2CCOCC2)c1`, for which the Tm shift relative to glycine control was 0.46%.
To `Brc1ccc(-c2csc(N/N=C/c3ccc4c(c3)OCO4)n2)cc1` belongs 23.4% (active); to `Cc1nn(-c2ccccc2)c(C)c1/C=C/C(=O)OC(C)C(N)=O` (configuration not stated), -7.09%.
As for `CN(C)c1ccc(C2Nc3ccccc3C(=O)N2NS(=O)(=O)c2ccccc2)cc1` (configuration not stated), the Tm shift relative to glycine control is 0.59%.
As to `C/C(=N\Nc1ccccc1)c1cccs1`, the Tm shift relative to glycine control is 1.45%.
Regarding `CCCCNS(=O)(=O)c1ccc2nc(SCC(=O)Nc3cc(C)cc(C)c3)[nH]c2c1`, the Tm shift relative to glycine control is 23.7% (active).
As for `O=C(Nc1nnc(CCN2CCCCC2)s1)c1cccc(Cl)c1`, the figure is -1.3%.
Turning to `CC1=CC(=C(C#N)c2nc3ccccc3s2)C=C(C)N1c1ccc(F)cc1F`, the Tm shift relative to glycine control was -4.96%.
In the case of `Cc1ccc(C)c(OCCC(=O)OCC(=O)c2ccc3c(c2)NC(=O)CO3)c1`, the Tm shift relative to glycine control is 1.04%.
In the case of `O=C(Nc1nc2ccccc2s1)c1ccc2c(c1)OCO2`, the Tm shift relative to glycine control is 12.1% (active).
Turning to `Cc1cccc(NC(=O)C(C)N2C(=O)C3C4CC(C(Br)C4Br)C3C2=O)c1` (configuration not stated), the Tm shift relative to glycine control was 13.7% (active).
As for `Cc1nc(/N=C(\N)NC(=O)NC2CCCCC2)nc2ccccc12`, the Tm shift relative to glycine control was -0.41%.
As for `Cc1ccc(NC(=O)c2cccc(S(=O)(=O)N3CCCc4ccccc43)c2)nc1`, the figure is 2.57%; as for `CCN(CC)C(=O)CSc1nnc(CNc2ccc(F)cc2)n1Cc1ccco1`, 1.69%.
Consider `O=C(NCCOc1ccccc1F)Nc1ccc(Br)cc1`, for which the Tm shift relative to glycine control was 16.4% (active).
Consider `Cc1ccccc1NC(=S)NNC(=O)c1cccc(Br)c1`, for which the Tm shift relative to glycine control is -6.22%.
Take `C/C(=N\NS(=O)(=O)c1ccccc1)c1c(O)cc(C)oc1=O`: the Tm shift relative to glycine control was 5.22%.
To `COc1ccc(S(=O)(=O)NNC(=O)Nc2ccc(C)cc2)c(OC)c1` belongs -2.73%.
To `Oc1ccccc1C1=NN(c2ccccc2)C(c2ccccc2)C1` (configuration not stated) belongs 11.9% (active); to `CC(C)Cn1cnc2c(SCc3ccc(Cl)cc3)nc(N)nc21`, -6.54%.
Take `CC1=C(C)C(=O)OC(C(C)C2CCC3C4CC=C5CC(OC6OC(COC7OC(CO)C(O)C(O)C7O)C(O)C(O)C6O)CC(O)C5(C)C4CCC23C)C1` (configuration not stated): the Tm shift relative to glycine control is -4.54%.
As for `Clc1ccc2nc(CSc3ccccc3)cn2c1`, the Tm shift relative to glycine control is 0.36%.
As for `Cc1ccc(O)c(/C=N/NC(=O)COc2ccc3c(C)cc(=O)oc3c2)c1`, the figure is 16.8% (active); as for `Cc1nc2nc(SCC(=O)c3ccccc3)[nH]c2cc1Br`, -9.38%; as for `Cc1ccc(Cl)c(OCC(=O)NN2CCN(C)CC2)c1`, -1.17%.
With `C[n+]1ccc(/C=C/c2c[nH]c3ccccc23)cc1`, the Tm shift relative to glycine control is -3.88%.
As for `CN(c1ccccc1)S(=O)(=O)c1cc(C(=O)Nc2nc3ccccc3[nH]2)ccc1Cl`, the figure is -0.62%; as for `CCc1cc(C(=O)c2ccc(OC)cc2)c(NC(=O)CN2CCN(C)CC2)s1`, -0.69%.
To `O=C(CN(CC1CCCO1)C(=O)CNS(=O)(=O)c1ccc(Cl)cc1)NCc1ccccc1` (configuration not stated) belongs 2.76%; to `O=C(CSc1nnc(-c2ccncc2)o1)NCc1ccc(Cl)cc1`, 1.65%.
To `CCCCN(CC)C(=S)Nc1ccc2nc3n(c(=O)c2c1)CCCCC3` belongs 11% (active).
As for `COc1ccc(C(=O)NC(Cc2ccc(OC(=O)c3ccc(OC)cc3)cc2)C(=O)O)cc1` (configuration not stated), the Tm shift relative to glycine control is 1.26%.
For the compound `CC(=O)c1ccc(N2CCN(S(=O)(=O)c3ccc4c(c3)CC(=O)N4C)CC2)cc1`, the Tm shift relative to glycine control is 4.97%.
For the compound `COc1cc(NC(=O)c2ccccc2NS(=O)(=O)c2ccc(Cl)s2)cc(OC)c1`, the Tm shift relative to glycine control was 21.3% (active).
For `O=C(Nc1ccc(N2CCOCC2)cc1)c1cccc(S(=O)(=O)N2CCOCC2)c1`, the Tm shift relative to glycine control is 1.57%.
As for `Cc1cc(C)nc(SCc2cn3c(C)cc(C)nc3n2)n1`, the figure is -0.2%; as for `O=C1COc2ccc(NC(=O)N3CCN(c4ccc(F)cc4)CC3)cc2N1`, -1.31%; as for `Cn1c(=O)[nH]c(=O)c2c1nc(CN1CCN(c3ccccc3F)CC1)n2CCc1ccccc1`, -1.61%.
`Cc1cc2[nH]ncc2cc1NC(=S)NC(=O)c1ccccc1`: the Tm shift relative to glycine control is -2.48%.
As to `Cc1ccc(N2C(=O)S/C(=C/c3cn(C)c4ccccc34)C2=O)cc1`, the Tm shift relative to glycine control is 1.52%.
As for `Cc1cc(Nc2ccc(Br)cc2)nc2ccccc12`, the Tm shift relative to glycine control is 45.6% (active).
To `O=C(O)C(CCc1ccccn1)c1ccccc1` (configuration not stated) belongs 0.46%; to `Cc1ccc(CNC(=O)CC2Sc3ccccc3NC2=O)cc1` (configuration not stated), -1.5%.
As for `Cc1cccc(N=C2NN=C(c3c[nH]c4ccccc34)CS2)c1`, the figure is 19.3% (active); as for `Cc1cccn2cc(-c3cccc(S(=O)(=O)N4CCCCC4)c3)nc12`, 5.23%.
Turning to `O=C(Nc1ccccc1C(=O)N1CCOCC1)C1CCC(=O)N1C1CCCC1` (configuration not stated), the Tm shift relative to glycine control was -0.29%.
On to `COc1ccc(CNC(=O)c2cc(=O)c3c(C)cc(C)cc3o2)cc1`, for which the Tm shift relative to glycine control is -0.39%.
As to `CN(C)CCCn1c(=O)n(Cc2ccccc2)c(=O)c2c3c(sc21)CCCCC3`, the Tm shift relative to glycine control was -3.1%.
Regarding `CCCCN1C(N)=NC[C@@H]1CC1CCCCC1`, the Tm shift relative to glycine control is -3.87%.
Turning to `Cc1ccc(Oc2cc(NC(=O)CCCn3nc(C)c([N+](=O)[O-])c3C)cc([N+](=O)[O-])c2)cc1`, the Tm shift relative to glycine control was 14.9% (active).
Consider `COc1cc(C#Cc2ccc3cc(CCCO)oc(=O)c3c2)cc(OC)c1`, for which the Tm shift relative to glycine control was -0.81%.
On to `Cc1cc(F)ccc1NC(=S)NCCc1ccccc1`, for which the Tm shift relative to glycine control was -1.3%.
For `COc1ccccc1Cn1c(C)nnc1-c1cnn(C)c1N`, the Tm shift relative to glycine control was 1%.
On to `CC(C)=CCc1c(O)c(CC=C(C)C)c2occ(-c3ccc(O)cc3)c(=O)c2c1O`, for which the Tm shift relative to glycine control is 31.4% (active).
